# Results filed as inconclusive are left out. Calls of active or inactive are those of the source. How the source made its calls: active means hit-call score of the fitted dose curve at least 0.9, where 1 is the maximum; inconclusive means response in the unintended direction; inactive means score below 0.9.
# System: frog Estrogen Receptor (ER), gene 398734
# Experiment: ATG_frER1_XSP2: Attagene TRANS-FACTORIAL Multi-Species (XSP2) HepG2 Assay for frog Estrogen Receptor (ER) (AID 2283821);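 further: hits raise reporter mRNA above DMSO baseline so potency means agonist or activator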
# Procedure: ATG_XSP2_multi-species_TRANS is a cell-based, multiplexed assay created by modifying the existing Attagene TRANS-FACTORIAL system to include a panel of nuclear receptors from some or all the following species: human (Homo sapiens), mouse (Mus musculus), frog (Xenopus laevis), zebrafish (Danio rerio), chicken (Gallus gallus), and turtle (Chrysemys picta). The ECOTOX-FACTORIAL format uses HepG2, a human liver cell line, with measurements taken at 24 hours after chemical dosing in a 24-well plate. Xsp2 included 3 nM 6-alpha-fluorotestosterone and 1.5 nM norgestrel to stimulate the androgen receptor.ATG_frER1_XSP2 is one of 29 assay components measured or calculated from the ATG_XSP2_multi-species_TRANS assay. It is designed to make measurements of mRNA induction, a form of inducible reporter, as detected with fluorescence intensity signals by Reverse transcription polymerase chain reaction (RT-PCR) and Capillary electrophoresis technology.The assay endpoint ATG_frER1_XSP2 was analyzed in the positive analysis fitting direction relative to DMSO as the negative control and baseline of activity. Using a type of inducible reporter, measures of mRNA for gain-of-signal activity can be used to understand the reporter gene at the transcription factor-level as they relate to the gene ER. Furthermore, this assay endpoint can be referred to as a primary readout, because this assay has produced multiple assay endpoints where this one serves a reporter gene function. To generalize the intended target to other relatable targets, this assay endpoint is annotated to the nuclear receptor intended target family, where the subfamily is steroidal.
# Human liver HepG2 cells are transiently transfected with multiple reporter transcription units (MRTUs) in 6-well plates using FuGene 6 reagent (Roche; 3 ml FuGene/1 mg DNA). The MRTU constructs are regulated by a cis-regulating element (promoter). […] A major difference between the CIS and TRANS system is that in CIS activities of endogenous TFs are measured, whereas the TRANS assay evaluates changes in activities of exogenous, chimeric NR-Gal4 proteins. […] At the end of 24 hour incubation, total RNA was isolated using TriZol reagent (Invitrogen). The isolated RNA is then reverse-transcribed using oligo(dT) primer and Mo-MLV reverse transcriptase (Invitrogen) with DNAse I (Ambion) treatment for 30 min. The one-tenth of the produced cDNA was amplified by PCR using Taq DNA polymerase (Invitrogen) and two reporter sequence-specific primers. The PCR products were fluorescently labeled by primer extension with 6-arboxyfluorescein (6-FAM) 5'-labeled reporter sequence-specific primer (2 min at 95 C, 20 s at 68 C and 10 min at 72 C) and these products were digested with 5U of HpaI (New England Biolabs) for 2h at 37 C. The fragments were purified using Qiaquick PCR columns (Qiagen), analyzed on an ABI 3130xL genetic analyzer (Applied Biosystems) with peak positions identified by using a set of X-rhodamine (ROX)-labeled MapMarker1000 molecular weight standards (BioVentures). The raw capillary electrophoresis data was processed using Attagraph software (Attagene).
Compound,AC50,outcome
COP(=S)(OC)Oc1ccc(SC)c(C)c1,27.3 µM (active),
COP(=S)(OC)Oc1ccc([N+](=O)[O-])cc1,,inactive
CC1(C)C(C=C(Cl)Cl)C1C(=O)OC(C#N)c1ccc(F)c(Oc2ccccc2)c1 (stereo not given),,inactive
O=S1OCC2C(CO1)C1(Cl)C(Cl)=C(Cl)C2(Cl)C1(Cl)Cl (stereo not given),,inactive
CCCN(CCC)c1c([N+](=O)[O-])cc(C(F)(F)F)cc1[N+](=O)[O-],,inactive
CCCN(CCOc1c(Cl)cc(Cl)cc1Cl)C(=O)n1ccnc1,,inactive
O=S(=O)(O)C(F)(F)C(F)(F)C(F)(F)C(F)(F)C(F)(F)C(F)(F)C(F)(F)C(F)(F)F,,inactive
O=C(O)C(F)(F)C(F)(F)C(F)(F)C(F)(F)C(F)(F)C(F)(F)C(F)(F)F,,inactive
Oc1cc(Cl)ccc1Oc1ccc(Cl)cc1Cl,,inactive
CC(C)(C)C(O)/C(=C\c1ccc(Cl)cc1Cl)n1cncn1 (stereo not given),,inactive

# — PubChem BioAssay (EPA / NIEHS)
